These results are taken from ChEMBL document CHEMBL3988442, “University of Dundee, Small-Polar-MMV Screening Library” (2021).

For some assays here: Results with a measured potency or affinity are listed apart.

What all share (design): scale not given: direction of the effect not stated beside the values
Test [1] deals with Protein translocase subunit SecA (Escherichia coli (strain K12)) (UniProt P10408). Description: Assay to Identify E. coli SecA ATPase Inhibitors. The test is classed as functional. The conditions noted are these: 30 µM.
The target of test [2] is T1, Ubiquitin-activating enzyme e1, putative (Leishmania donovani (strain BPK282A1)) (UniProt E9BSI1).
T1 sequence (whole entry): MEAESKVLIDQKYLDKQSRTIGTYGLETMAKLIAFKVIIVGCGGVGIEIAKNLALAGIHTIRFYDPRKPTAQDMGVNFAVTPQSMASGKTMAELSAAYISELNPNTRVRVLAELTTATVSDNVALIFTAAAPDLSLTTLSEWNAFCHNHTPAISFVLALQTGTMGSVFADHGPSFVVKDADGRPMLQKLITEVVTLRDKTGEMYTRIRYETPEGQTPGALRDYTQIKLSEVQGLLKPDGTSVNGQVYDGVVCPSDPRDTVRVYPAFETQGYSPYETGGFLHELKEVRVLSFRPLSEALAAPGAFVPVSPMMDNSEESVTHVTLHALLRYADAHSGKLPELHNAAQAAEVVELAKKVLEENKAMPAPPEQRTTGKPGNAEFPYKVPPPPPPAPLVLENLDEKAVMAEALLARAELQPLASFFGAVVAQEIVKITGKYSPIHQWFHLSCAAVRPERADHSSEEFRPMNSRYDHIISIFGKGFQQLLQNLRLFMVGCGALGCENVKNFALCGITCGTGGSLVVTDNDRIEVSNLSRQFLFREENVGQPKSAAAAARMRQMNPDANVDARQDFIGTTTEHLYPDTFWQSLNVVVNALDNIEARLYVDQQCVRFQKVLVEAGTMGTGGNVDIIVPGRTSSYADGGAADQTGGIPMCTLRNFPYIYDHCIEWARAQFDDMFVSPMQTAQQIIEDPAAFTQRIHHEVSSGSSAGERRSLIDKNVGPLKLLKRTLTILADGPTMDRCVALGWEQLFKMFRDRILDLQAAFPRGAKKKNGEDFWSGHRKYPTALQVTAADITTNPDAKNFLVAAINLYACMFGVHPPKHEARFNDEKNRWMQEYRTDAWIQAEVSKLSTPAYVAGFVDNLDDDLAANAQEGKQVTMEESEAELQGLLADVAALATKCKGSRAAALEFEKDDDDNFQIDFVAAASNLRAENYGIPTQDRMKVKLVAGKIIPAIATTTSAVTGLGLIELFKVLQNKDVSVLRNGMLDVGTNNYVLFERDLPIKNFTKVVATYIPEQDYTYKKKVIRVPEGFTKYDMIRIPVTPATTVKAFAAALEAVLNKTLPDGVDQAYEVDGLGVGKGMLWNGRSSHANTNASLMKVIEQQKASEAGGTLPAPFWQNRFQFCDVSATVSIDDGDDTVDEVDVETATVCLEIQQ
Description: Leishmania donovani Ubiquitin Activating Enzyme (LdE1). In kind it is functional. The conditions noted are these: 30 µM.

Test [3] concerns the target AMP-activated protein kinase, AMPK (Homo sapiens) (UniProt P54646+O43741+P54619+Q9UGJ0+Q9Y478+Q13131+Q9UGI9). Description: AMP-dependent Kinase enzyme assay. An in vitro enzyme assay that detects ADP turnover that is directly proportional to AMPK activity. This uses naive AMPK that is activated during the assay with MK-8722. The conditions noted are these: 30 µM. In kind it is functional.

For test [4], the target named is Sialic acid-binding Ig-like lectin 9 (Homo sapiens) (UniProt Q9Y336). As to the kind of experiment: Hs-Siglec9 ALPHAscreen SOP 20170721. The following applies: 10 µM.
A further test concerns Trypanosoma cruzi. As to the kind of experiment: Trypanosoma cruzi phosphomannomutase and mannose-1-phosphate guanylyltransferase assay. In kind it is functional. The conditions noted are these: 10 µM.
Test [5] deals with T2, Arginase-2, mitochondrial (Homo sapiens) (UniProt P78540).
T2 sequence (whole entry): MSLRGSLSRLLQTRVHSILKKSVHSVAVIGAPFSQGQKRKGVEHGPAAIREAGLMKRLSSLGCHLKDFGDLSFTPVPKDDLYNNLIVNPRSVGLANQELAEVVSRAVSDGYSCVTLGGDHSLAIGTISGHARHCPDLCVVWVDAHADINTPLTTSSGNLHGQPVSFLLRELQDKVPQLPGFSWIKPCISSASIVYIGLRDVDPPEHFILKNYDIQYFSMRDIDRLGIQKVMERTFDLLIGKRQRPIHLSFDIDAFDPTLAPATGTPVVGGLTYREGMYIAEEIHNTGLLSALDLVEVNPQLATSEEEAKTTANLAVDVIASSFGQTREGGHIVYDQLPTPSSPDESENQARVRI
As to the kind of experiment: in vitro enzyme assay to detect the production of urea directly proportional to the activity of Arginase II. Note: in the data most compounds retested in dose-response had high values. The test is classed as functional. The following applies: 33.3 µM.

Test [6] has as its target T3, Proteasome subunit beta (Trypanosoma cruzi) (UniProt O96673).
T3 sequence (whole entry): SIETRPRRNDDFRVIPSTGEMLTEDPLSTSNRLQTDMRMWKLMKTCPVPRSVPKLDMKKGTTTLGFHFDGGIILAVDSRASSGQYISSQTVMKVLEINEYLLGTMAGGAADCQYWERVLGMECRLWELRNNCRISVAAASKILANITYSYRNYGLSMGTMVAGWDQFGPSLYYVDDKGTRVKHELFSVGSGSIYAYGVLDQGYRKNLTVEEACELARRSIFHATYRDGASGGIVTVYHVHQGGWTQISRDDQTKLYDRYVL
Description: Trypanosoma cruzi proteasome chymotrypsin-like activity (TcProtChymo) assay. Note: in the data most compounds retested in dose-response had high values. In kind it is functional. The conditions noted are these: 9.37 µM.

The species named for the next test is Homo sapiens. As to the kind of experiment: To identify inhibition of the IFN signalling (Jak-Stat) pathway via expression of an eGFP reporter gene under the control of an IFN-stimulated response element (ISRE) containing MxA promoter. In kind it is functional. The following applies: 30 µM.
Test [7] deals with T4, Tyrosyl-tRNA synthetase, putative (Trypanosoma cruzi (strain CL Brener)) (UniProt Q4DSP6).
T4 sequence (whole entry): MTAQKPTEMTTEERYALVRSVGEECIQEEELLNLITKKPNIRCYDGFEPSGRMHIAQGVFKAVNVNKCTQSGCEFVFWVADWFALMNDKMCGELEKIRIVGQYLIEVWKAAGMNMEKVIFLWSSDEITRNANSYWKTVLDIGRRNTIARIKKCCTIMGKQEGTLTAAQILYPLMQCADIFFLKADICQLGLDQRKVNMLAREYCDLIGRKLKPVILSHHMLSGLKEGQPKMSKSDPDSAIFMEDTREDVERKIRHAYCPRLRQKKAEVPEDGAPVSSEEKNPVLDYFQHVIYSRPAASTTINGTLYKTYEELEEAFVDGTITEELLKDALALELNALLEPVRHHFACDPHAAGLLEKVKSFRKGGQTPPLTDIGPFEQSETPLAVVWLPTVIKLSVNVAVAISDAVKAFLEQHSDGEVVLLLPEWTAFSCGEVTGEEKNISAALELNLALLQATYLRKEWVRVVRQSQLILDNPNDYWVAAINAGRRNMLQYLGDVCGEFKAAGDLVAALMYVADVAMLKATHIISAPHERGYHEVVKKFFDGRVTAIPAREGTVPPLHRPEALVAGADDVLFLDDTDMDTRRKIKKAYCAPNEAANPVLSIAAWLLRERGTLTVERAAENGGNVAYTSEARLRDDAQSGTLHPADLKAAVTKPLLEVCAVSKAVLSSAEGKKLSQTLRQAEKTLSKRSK
Description: Trypanosoma cruzi tyrosyl tRNA synthetase (TcYRS) _High Tyrosine SOP. Note: in the data most compounds retested in dose-response had high values. The test is classed as functional. The conditions noted are these: 30 µM.

Test [8] has as its target T4, Tyrosyl-tRNA synthetase, putative (Trypanosoma cruzi (strain CL Brener)). Description: Trypanosoma cruzi tyrosyl tRNA synthetase (TcYRS) SOP. In kind it is functional. The conditions noted are these: 30 µM.
The target in test [9] is Chromo domain-containing protein 1 (Saccharomyces cerevisiae (strain ATCC 204508 / S288c) (Baker's yeast)) (UniProt P32657). Description: ScCHD-1 Enzyme Inhibition Assay. Note: in the data most compounds retested in dose-response had high values. The test is classed as functional. The conditions noted are these: 30 µM.
Chromo domain-containing protein 1 (Saccharomyces cerevisiae (strain ATCC 204508 / S288c) (Baker's yeast)), sequence (P32657 whole entry, the tested form may be a part): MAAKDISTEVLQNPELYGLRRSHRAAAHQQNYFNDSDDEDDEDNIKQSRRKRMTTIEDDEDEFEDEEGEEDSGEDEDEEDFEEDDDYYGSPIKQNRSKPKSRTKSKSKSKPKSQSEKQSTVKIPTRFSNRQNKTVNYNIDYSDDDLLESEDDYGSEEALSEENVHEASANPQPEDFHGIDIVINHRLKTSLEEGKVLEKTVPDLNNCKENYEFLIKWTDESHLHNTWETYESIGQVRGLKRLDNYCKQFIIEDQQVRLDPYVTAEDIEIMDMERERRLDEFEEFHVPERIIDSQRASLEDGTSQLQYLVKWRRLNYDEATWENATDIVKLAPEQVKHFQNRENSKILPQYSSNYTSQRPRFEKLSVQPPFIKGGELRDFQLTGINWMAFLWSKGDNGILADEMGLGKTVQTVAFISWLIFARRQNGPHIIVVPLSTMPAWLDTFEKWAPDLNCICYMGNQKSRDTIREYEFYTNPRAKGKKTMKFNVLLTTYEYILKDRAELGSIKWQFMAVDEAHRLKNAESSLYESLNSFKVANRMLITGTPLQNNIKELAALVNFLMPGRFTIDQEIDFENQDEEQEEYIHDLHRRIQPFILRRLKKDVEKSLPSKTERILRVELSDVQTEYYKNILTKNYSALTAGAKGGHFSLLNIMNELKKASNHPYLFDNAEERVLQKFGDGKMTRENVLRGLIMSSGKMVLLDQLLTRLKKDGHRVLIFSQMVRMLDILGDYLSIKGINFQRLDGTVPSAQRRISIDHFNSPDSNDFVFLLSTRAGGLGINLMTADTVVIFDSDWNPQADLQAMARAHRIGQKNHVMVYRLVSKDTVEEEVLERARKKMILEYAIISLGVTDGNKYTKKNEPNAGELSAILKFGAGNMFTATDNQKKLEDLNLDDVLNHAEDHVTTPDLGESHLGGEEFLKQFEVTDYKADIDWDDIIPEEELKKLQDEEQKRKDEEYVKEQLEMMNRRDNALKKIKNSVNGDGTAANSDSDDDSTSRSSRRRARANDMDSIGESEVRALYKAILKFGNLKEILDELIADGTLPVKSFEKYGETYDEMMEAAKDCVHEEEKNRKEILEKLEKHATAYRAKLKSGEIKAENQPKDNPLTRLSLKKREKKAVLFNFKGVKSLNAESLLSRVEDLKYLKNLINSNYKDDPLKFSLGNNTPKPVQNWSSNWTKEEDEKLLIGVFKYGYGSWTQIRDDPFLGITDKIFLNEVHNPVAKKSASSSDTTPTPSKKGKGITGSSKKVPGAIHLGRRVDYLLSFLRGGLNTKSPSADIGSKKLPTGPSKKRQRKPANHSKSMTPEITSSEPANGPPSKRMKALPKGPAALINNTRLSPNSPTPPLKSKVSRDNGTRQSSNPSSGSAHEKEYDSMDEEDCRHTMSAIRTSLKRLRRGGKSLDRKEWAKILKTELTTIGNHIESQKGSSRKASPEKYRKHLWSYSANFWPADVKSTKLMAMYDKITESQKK

Sialic acid-binding Ig-like lectin 9 (Homo sapiens), sequence (Q9Y336 whole entry): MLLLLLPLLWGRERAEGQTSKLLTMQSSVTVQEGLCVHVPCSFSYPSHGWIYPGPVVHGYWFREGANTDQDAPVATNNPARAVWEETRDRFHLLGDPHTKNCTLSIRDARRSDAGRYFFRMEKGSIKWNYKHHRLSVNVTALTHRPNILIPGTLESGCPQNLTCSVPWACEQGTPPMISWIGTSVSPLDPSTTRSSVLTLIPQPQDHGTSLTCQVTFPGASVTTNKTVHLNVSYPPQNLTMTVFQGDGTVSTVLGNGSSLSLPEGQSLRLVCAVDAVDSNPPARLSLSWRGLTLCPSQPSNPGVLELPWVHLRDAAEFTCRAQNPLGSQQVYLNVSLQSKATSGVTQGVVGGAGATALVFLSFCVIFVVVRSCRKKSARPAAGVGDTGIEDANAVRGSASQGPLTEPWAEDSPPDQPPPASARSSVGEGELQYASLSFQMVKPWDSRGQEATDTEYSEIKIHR
Protein translocase subunit SecA (Escherichia coli (strain K12)), sequence (P10408 whole entry): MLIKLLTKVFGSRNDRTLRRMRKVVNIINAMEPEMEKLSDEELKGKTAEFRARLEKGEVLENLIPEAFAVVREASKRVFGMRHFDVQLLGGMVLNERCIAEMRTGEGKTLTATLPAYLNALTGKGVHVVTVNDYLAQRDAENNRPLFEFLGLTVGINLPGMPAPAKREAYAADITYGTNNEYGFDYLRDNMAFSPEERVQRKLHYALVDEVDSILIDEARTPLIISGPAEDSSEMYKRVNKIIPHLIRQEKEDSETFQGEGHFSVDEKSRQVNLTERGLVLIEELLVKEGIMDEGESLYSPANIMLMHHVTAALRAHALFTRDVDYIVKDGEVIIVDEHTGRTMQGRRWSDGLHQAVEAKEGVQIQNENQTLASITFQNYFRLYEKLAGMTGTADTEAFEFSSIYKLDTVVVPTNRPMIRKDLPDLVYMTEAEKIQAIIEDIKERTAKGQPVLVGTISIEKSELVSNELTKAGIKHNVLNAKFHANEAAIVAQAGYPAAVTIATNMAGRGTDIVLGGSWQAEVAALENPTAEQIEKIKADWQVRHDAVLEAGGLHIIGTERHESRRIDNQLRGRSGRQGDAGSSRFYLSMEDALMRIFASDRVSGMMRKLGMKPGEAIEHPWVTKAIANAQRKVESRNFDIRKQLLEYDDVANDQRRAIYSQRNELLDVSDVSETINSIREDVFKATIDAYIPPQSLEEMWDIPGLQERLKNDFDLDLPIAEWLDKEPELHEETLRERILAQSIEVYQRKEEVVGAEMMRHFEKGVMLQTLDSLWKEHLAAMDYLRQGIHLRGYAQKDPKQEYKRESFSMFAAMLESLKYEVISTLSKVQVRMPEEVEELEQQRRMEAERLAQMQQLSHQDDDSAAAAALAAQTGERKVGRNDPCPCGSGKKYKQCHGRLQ

As for `CCc1nc(CCNC(=O)NC2CC2)sc1C`, the Percent Effect was -5.62% in test [1]; 0% in test [2]; -1.43% in [3]; -3.96% in test [4]; 0% in the test on Trypanosoma cruzi; 1.67% in [5]. In addition, the Percent Effect in test [6] is 9.89%; in the test listed under Homo sapiens, 5.25%; in [7], 6.93%; in [8], -1.22%; in test [9], -6.36%.
As for `Cc1cc(C)n(-c2cncc(NCCNC(=O)C(C)C)n2)n1`, the Percent Effect in test [1] was -6.42%; in [2], 8.11%; in [3], -5.29%; in test [4] it was -1.97%; in the test on Trypanosoma cruzi, -3.03%; in test [5], 0.248%. For the same compound, the Percent Effect in test [6] was 10.4%; in the test listed under Homo sapiens, -9.83%; in [7], 4.3%; in test [8] it was 6.17%; in test [9], -5.51%.
With `c1cnnc(N2CCCC(NCc3ccc(-n4ccnc4)cc3)C2)c1` (stereo not given), the Percent Effect in [1] was -1.81%; in test [2], 2.6%; in test [3], 5.74%; in test [4] it was 12%; in the test on Trypanosoma cruzi, -0.49%; in [5], 1.9%. The Percent Effect in [6] was 8.33%; in the test filed under Homo sapiens, 3.55%; in [7] it was 0.952%; in [8], 0%; in test [9] it was -13.3%.
`COc1ccc(NC(C)=O)c(N2CCN(C(C)=O)CC2)n1`: the Percent Effect in test [1] was -3.73%; in [2], -2.7%; in test [3], -14.1%; in test [4] it was -3.66%; with Trypanosoma cruzi, -3.32%; in test [5] it was 0%. For the same compound, the Percent Effect in [6] is 7.35%; in the test filed under Homo sapiens, -1.36%; in [7] it was 7.92%; in test [8] it was 8.54%; in [9], 15.3%.
Take `CC(C)(C)C(=O)N1CCC(c2nc(O)cc(-c3ccccn3)n2)CC1`: the Percent Effect is -0.499% in [1]; 12.2% in [2]; 8.91% in test [3]; -7.12% in test [4]; -0.79% with Trypanosoma cruzi; -5.34% in test [5]. Besides, the Percent Effect was 12% in test [6]; 11.1% in the test filed under Homo sapiens; 2.15% in test [7]; 1.3% in test [8]; -8.6% in test [9].
As for `CC(=O)Nc1nc(C(=O)Nc2ccc(F)cc2)cs1`, the Percent Effect in test [1] was -2.09%; in [2] it was 15.6%; in test [3], 28%; in test [4], -6.42%; in the test on Trypanosoma cruzi it was -1.86%; in test [5] it was -15.4%. In addition, the Percent Effect in [6] came out at 16.7%; in the test filed under Homo sapiens, 8.03%; in test [7], 7.62%; in [8] it was 18.8%; in test [9], 3.31%.
`Cc1nccc(-c2cccc(NCC(=O)N3CCCCCCC3)c2)n1`: the Percent Effect was -8% in [1]; -5.26% in test [2]; 11.7% in [3]; -8.15% in test [4]; -0.28% with Trypanosoma cruzi; -0.36% in test [5]. Besides, the Percent Effect in [6] was 5.16%; in the test filed under Homo sapiens, 28.6%; in test [7], 2.46%; in test [8] it was -1.24%; in test [9], -1.53%.
Consider `c1csc(CN2C[C@@H]3OCCN(CC4CCCO4)[C@@H]3C2)c1` (stereo not given in full), for which the Percent Effect in test [1] is -3.09%; in test [2] it was 5.48%; in [3] it was -0.633%; in test [4] it was 5.1%; with Trypanosoma cruzi, -1.39%; in test [5], -1.2%. For the same compound, the Percent Effect in test [6] turned out to be 10.2%; in the test filed under Homo sapiens, 4.94%; in [7], 5.21%; in test [8], 16.1%; in test [9], 1.15%.
As for `COCC(=O)N(C)Cc1ccc(Cl)c(Cl)c1`, the Percent Effect in test [1] is -4.08%; in [2], -2.63%; in [3] it was 8.5%; in test [4], 7.96%; in the test with Trypanosoma cruzi it was -3.21%; in test [5], -5.92%. The Percent Effect is 21.2% in test [6]; 10.7% in the test listed under Homo sapiens; 0% in test [7]; 2.6% in test [8]; -8.73% in test [9].
In the case of `CCC(=O)NCCc1cc(N2CCN(C(C)=O)CC2)nc(C2CC2)n1`, the Percent Effect was -1.34% in test [1]; 6.76% in test [2]; 12.6% in test [3]; -2.83% in test [4]; -6.72% in the test with Trypanosoma cruzi; 3.02% in [5]. Besides, the Percent Effect is 10.3% in [6]; 16.2% in the test filed under Homo sapiens; 2.15% in [7]; 11.7% in test [8]; 1.75% in [9].
